# Screening data (PubChem BioAssay)
# In the library only some 9.5% were active in any assay of this set; here they are far more common.
# NPSR antag: blocks cAMP signaling of the human neuropeptide S receptor; hit rate 1% among 220,000; CHO-NPSR cells, cAMP TR-FRET, antagonist mode; Q6W5P4; AID 1461; Potency, µM (titrated, usually from 38.3 µM), without a hit: top-dose activity change, negative = inhibition, usual class: inhibitors; note: nearly all actives have a fitted effect of over 50% in size
# Tau ThT inhib: inhibitors of human tau fibril formation, thioflavin T binding | recombinant tau K18 P301L, heparin-induced fibrillization, ThT fluorescence | hit rate 2.1% among 270,000 | AID 1460 | P10636 | Potency, µM (top dose mostly 57.4 µM), for the others: at the highest dose activity, negative = inhibition, most hits filed as inhibitors; note: nearly all actives have a fitted effect of over 55% in size
#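 Fibril formation assay: tau K18 P301L at 15 uM with trace Alexa 594 label, heparin inducer 20 uM, pH 7 sodium acetate buffer, 37 C for 6 hr; endpoint ThT signal.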
# Tau FP inhib: tau fibrillization inhibition (FP) | AID 1468 | K18 P301L tau heparin fibrillization, Alexa594 FP, 6 h | P10636 | Potency, µM (highest dose often 57.7 µM), without a hit: at the top dose activity, negative = inhibition, usual class: inhibitors | hit rate 0.39% among 280,000; note: nearly all actives have a fitted effect of over 55% in size
#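 Heparin (20 uM) drove fibril formation of recombinant tau K18 P301L, 15 uM unlabeled with 0.24 uM Alexa 594 label, for 6 hr at 37 C in 100 mM sodium acetate pH 7. Fluorescence polarization (555/632 nm) read 1 hr after 30 uM ThT.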
# HPGD inh: HPGD (human) dehydrogenase inhibition. P15428. purified HPGD, NADH fluorescence kinetic, PGE2 substrate. Potency, µM, inactives show top-dose activity change, negative = inhibition, hits mostly inhibitors. hit rate 4.3% among 150,000. AID 894; active = well fitted inhibition curve with a large enough effect, not every such curve was filed as active; inconclusive = small, poorly fitted or top-dose-only effect, or another doubt; inactive = no such curve, though single readings can be large or run the other way
#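 NADH formation kinetics: reaction with 30 uM PGE2 and 1 mM NAD+ (final), 20 nM enzyme, Tris-HCl pH 8 with Tween 20, after 15 min compound preincubation at room temperature. Fluorescence change, last versus first of five reads.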
# ALDH1A1 block: inhibitors of human aldehyde dehydrogenase 1A1; hit rate 7.3% among 220,000; Purified ALDH1A1, NADH fluorescence, propionaldehyde substrate; Potency, µM (series often up to 75.3 µM), inactives show at the top dose activity, negative = inhibition, most hits filed as inhibitors; P00352; active = well fitted inhibition curve with a large enough effect, not every such curve was filed as active; inconclusive = small, poorly fitted or top-dose-only effect, or another doubt; inactive = no such curve, though single readings can be large or run the other way;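 note: plate controls were no enzyme wells and a reference inhibitor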
# Target sequence (P00352 whole entry, looked up): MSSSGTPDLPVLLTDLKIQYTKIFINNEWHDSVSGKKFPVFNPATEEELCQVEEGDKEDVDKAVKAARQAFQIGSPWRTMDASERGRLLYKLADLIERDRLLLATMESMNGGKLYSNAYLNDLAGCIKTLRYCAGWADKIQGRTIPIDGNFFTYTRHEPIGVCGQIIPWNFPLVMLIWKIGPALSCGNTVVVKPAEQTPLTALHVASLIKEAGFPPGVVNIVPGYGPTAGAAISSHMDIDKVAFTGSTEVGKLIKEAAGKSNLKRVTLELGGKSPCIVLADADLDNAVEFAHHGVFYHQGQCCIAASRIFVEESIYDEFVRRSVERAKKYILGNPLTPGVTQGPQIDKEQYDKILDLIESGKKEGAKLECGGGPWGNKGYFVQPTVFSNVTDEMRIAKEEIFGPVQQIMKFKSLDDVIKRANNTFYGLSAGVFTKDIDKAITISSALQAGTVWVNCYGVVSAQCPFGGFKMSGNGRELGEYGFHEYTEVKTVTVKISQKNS
# Tau fluor counter: counter-screen for tau fibril formation inhibitors. tau K18 P301L (four-repeat tau fragment) Alexa594 fluorescence, heparin fibrillization. Potency, µM (highest dose often 57.7 µM), for inactives: top-dose activity change, negative = decrease. hit rate 0.93% among 280,000. AID 1463; note: nearly all actives have a fitted effect of over 55% in size
#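 Human K18 P301L tau (15 uM unlabeled plus 0.24 uM Alexa 594-labeled, final) in 100 mM sodium acetate pH 7 was mixed with compound and 20 uM heparin and incubated 6 hr at 37 C.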
# * hit, by the source's call; ? = inconclusive; nt = no result given; [ ] = dose if it differs, or a comment. Unless noted, calls come from the whole dose curve; as a rule, active = well fitted curve in the direction sought with a large enough effect; inconclusive = small, poorly fitted or top-dose-only effect, or another doubt; inactive = no such curve, though single readings can be large; an effect the other way counts as inactive or inconclusive. Unless noted, % is set by controls: 0 for no effect and ±100 for the full control effect; potency is the fitted concentration of half-maximal effect.
SMILES,NPSR antag,Tau ThT inhib,Tau FP inhib,HPGD inh,ALDH1A1 block,Tau fluor counter
COC(=O)c1ccccc1NC(=O)Cn1c(=O)n(CCC(=O)NCc2ccc3c(c2)OCO3)c(=O)c2ccccc21,nt,-1%,-4%,nt,nt,-3%
CCOc1cc2sc(N3CCC(C(=O)Nc4ccc(C)cc4C)CC3)nc2cc1Br,nt,?,8%,nt,nt,-29%
CC(C)Oc1ccc(-c2nc3c(C#N)c[nH]n3c2NC2CCCCC2)cc1,nt,-9%,?,nt,nt,-5%
O=C(CSc1ncnc2c1nnn2Cc1ccccc1)NC1CCCC1,-36%,?,-2%,nt,8%,-5%
COc1cc(/C=C2/C(C)=C(C#N)c3nc(N)c(C#N)c(C)c32)ccc1OCC(=O)O,-10%,14µM*,?,nt,?,?
CCn1c2ccccc2c2cc(NC(=O)c3cccc(OC)c3)ccc21,-15%[46.1 µM],?,10%,?,?,13µM*[quencher]
C=C(C(=O)c1ccccc1)C(C)CC(=O)c1ccccc1 (stereo unspecified),-15%,?,10%,28µM*,?,-9%
N#Cc1c(N)nc(SCC(=O)C23CC4CC(CC(C4)C2)C3)c(C#N)c1-c1ccc(Cl)cc1,3.2µM*,-8%,-7%,?,?,-12%
CCc1nn2c(=O)cc(COC(=O)c3ccccc3NC(=O)COc3ccc(C)c(C)c3)nc2s1,nt,2%,2%,nt,nt,0%
CC(=O)C1=C(c2ccccc2)NC(=S)NC1c1cc(Cl)c(OC(C)C)c(Cl)c1 (stereo unspecified),-53%,-6%,-2%,-19%,0.71µM*,-20%
COc1cccc(NC(=O)CN2CCSc3ccccc32)c1,-2%,-22%,?,nt,19µM*,?
O=[N+]([O-])c1cc(-c2cnc3ccccc3n2)ccc1Cl,25%,?,-4%,nt,11%,-22%
COc1ccc(C(=O)n2cc(C(=O)c3cc(C)ccc3O)cn2)cc1OC,-5%,?,-3%,?,0.16µM*,-9%
CCOC(=O)N1CCN(CC(O)c2ccc3c(c2)CCN3)CC1 (stereo unspecified),-22%[46.1 µM],-10%,-7%,nt,18µM*,?
COC(=O)c1sc(SC)c(-c2ccon2)c1C,8%,-10%,-11%,nt,0%,-10%
COc1ccc(-n2c(C)cc(/C=C/c3nc(O)c([N+](=O)[O-])c(=O)[nH]3)c2C)cc1,-6%,16µM*,2%,nt,?,-7%
O=C(NNC(=O)c1ccccc1[N+](=O)[O-])c1ccccc1[N+](=O)[O-],16%,1%,3%,nt,22µM*,9%
CCCCCC(=O)N1CC2(C)CN(C(=O)CCCCC)CC(C)(C1)C2=O,-7%[46.1 µM],-1%,3%,7%,9%,0%
COc1ccc2c(c1)cc(CNc1ccc(OC)c(OC)c1)c(=O)n2CC(=O)Nc1ccc(F)cc1,nt,?,6%,nt,nt,16µM*[quencher]
CCc1ccccc1NCc1nnc2n1CCCCC2,nt,0%,5%,nt,nt,-1%
Cc1ccc(O)c(C2=NNC(c3ccc(Cl)cc3)C2)c1 (stereo unspecified),3%[7.67 µM],?,-9%,nt,nt,?
Cn1c(=O)c2c(nc(CN3CCN(C(=O)c4ccco4)CC3)n2CCCc2ccccc2)n(C)c1=O,-18%[46.1 µM],-16%,-6%,-1%,1.3µM*,-12%
CC(C)(C)n1nnnc1CN1CCSCC1,5%[46.1 µM],-7%,2%,-2%,25µM*,4%
COc1ccc(NC(=O)CSc2nc3c(c(=O)n2-c2ccccc2OC)SCC3)cc1,-24%[46.1 µM],?,-8%,-5%,11µM*,-22%
COc1ccc(/C=N/Nc2c(Cl)cc(Cl)cc2Cl)cc1CN1CCOCC1,-5%,-17%,1%,-6%,-2%,-14%
CCc1nc2ccc(C(=O)N3CCN(c4ccccc4)CC3)cc2nc1CC,nt,-6%,-9%,nt,nt,-6%
O=C(CSc1nncn1-c1cccnc1)N(c1ccccc1)c1ccccc1,11%,-9%,-1%,nt,16µM*,-9%
